Compound activity deposited in PubChem by The Scripps Research Institute Molecular Screening Center.
ssDAF12 agonist: S. stercoralis DAF-12 activation, primary screen | HEK293 ssDAF-12/GRIP1 lit1-tk-luc reporter, luminescence; % of 3 µM dafachronic acid response | activation, % at 6.8 µM | 370,000 tested, 1% active | AID 652126;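 active = activation above the mean over all tested compounds plus 3 SD, cut at about 0.9% in these data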;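 note: 0% = DMSO-only wells and 100% = 3 µM delta7-dafachronic acid wells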
DAX1 inh-1: inhibitors of human orphan nuclear receptor DAX1 (NR0B1) | HEK293 Gal4-DAX1 luciferase reporter, luminescence | inhibition, % at 6.75 µM | P51843 | 340,000 tested, 0.99% active;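 active = inhibition above the mean over all tested compounds plus 3 SD, cut at about 4.2% in these data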;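 note: 0% = DAX1-transfected cells with DMSO and 100% = empty-vector control cells with DMSO; inhibition shows as a rise in luminescence from relieved DAX1 repression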
Target sequence (P51843 207-470 limits assumed): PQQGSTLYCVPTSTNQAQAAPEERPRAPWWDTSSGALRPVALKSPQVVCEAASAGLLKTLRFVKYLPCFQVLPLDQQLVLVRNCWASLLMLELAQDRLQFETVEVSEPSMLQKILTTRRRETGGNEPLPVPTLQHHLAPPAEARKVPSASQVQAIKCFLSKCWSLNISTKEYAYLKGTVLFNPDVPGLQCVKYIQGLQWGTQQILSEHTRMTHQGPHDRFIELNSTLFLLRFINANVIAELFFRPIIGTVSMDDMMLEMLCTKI
hgDAF12 agonist: agonists of H. glycines DAF-12 nuclear receptor; activation, % at 6.8 µM; 370,000 tested, 1.8% active; HEK293 GAL4-hgDAF12 UAS-luciferase reporter, agonist luminescence; normalized to butyrate control; AID 687014;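 active = activation above a cutoff set at the mean of all screened compounds plus 3 SD, cut at about 10% in these data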;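 note: 0% = DMSO wells and 100% = sodium butyrate wells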
DAX1 inh-2: blocks DAX1 repression of SF-1 activated StAR promoter. inhibition, % at 6.8 µM. 370,000 tested, 1.1% active. HEK293T StAR-luciferase reporter, SF-1/DAX-1 repression relief;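 active = inhibition above the mean over all tested compounds plus 3 SD, cut at about 3.6% in these data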;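 note: 0% = DAX-1 cells with DMSO and 100% = cells lacking DAX-1 with DMSO; higher inhibition means more luminescence from relief of DAX-1 repression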
hcDAF12 agonist: activators of H. contortus DAF-12 nuclear receptor; HEK293 hcDAF-12 lit1-tk-luc reporter, luminescence; 0% DMSO, 100% Δ7-dafachronic acid; activation, % at 6.8 µM; 370,000 tested, 1.4% active;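 active = activation above the mean of all tested compounds plus 3 SD, cut at about 5.5% in these data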;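 note: 100% = response to 3 µM Δ7-dafachronic acid high control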
An asterisk follows results filed as active; · = no result shown. This is a sample that favours compounds with a hit; in the whole collection about 4.1% have one here.

SMILES	ssDAF12 agonist	DAX1 inh-1	hgDAF12 agonist	DAX1 inh-2	hcDAF12 agonist
CC(=O)Nc1ccc(S(=O)(=O)N2CCN(c3ccccn3)CC2)cc1	-2	-1	-4	0	0
Clc1ccc2nc(-c3ccccn3)c(Nc3ccc4c(c3)OCO4)n2c1	-1	-2	13*	1	-1
CCS(=O)(=O)Nc1ccc2c(c1)C(=O)N(C)[C@@H]1CC[C@H](CC(=O)NCCCN3CCOCC3)O[C@H]1CO2	-1	·	-2	0	0
O=C(O)c1ccc(N/N=C/C=C/c2ccccc2[N+](=O)[O-])cc1	3.6*	1	12*	4	5
CCSc1nnc(NC(=O)c2cccc(OCc3c(C)noc3C)c2)s1	-2	-2	2	0	-2
NC1(CO)COC(c2ccccc2)OC1 (stereo unspecified)	-1	1	0	2	-1
COc1ccc(C)c2sc(=NC(=O)c3cccc(N4C(=O)CCC4=O)c3)n(C)c12	-1	2	-1	0	0
Cc1ccc(/C=N/N2CCOCC2)s1	-1	5.6*	0	2	2
CC(=O)Nc1sc(C)c(C)c1C(=O)OCC(=O)Nc1ccccc1C(F)(F)F	-1	2	11*	1	1
CCc1ccc(N2CC34C=CC(O3)C(C(=O)OC)C4C2=O)cc1 (stereo unspecified)	-1	4.4*	-1	1	-1
O=C(Cn1nc(-c2ccccc2F)ccc1=O)Nc1ccc(S(=O)(=O)N2CCCCCC2)cc1	-1	6.6*	-3	0	0
Cn1c2ccccc2c(=O)c2ccc(NCc3ccc4c(c3)OCO4)cc21	-1	1	5	0	-2
c1cc(-c2cc3cc4c(cc3cn2)OCO4)cs1	1.2*	1	7	2	5.8*
CCOc1ccc(CCN2CN(CC)CNC2=S)cc1OCC	0	4.9*	-1	0	-2
COc1ccc(C(=O)Nc2nccs2)cc1	0	5.7*	10	2	3
COc1cc(C(=S)N2CCN(c3ccccc3Cl)CC2)cc(O)c1O	-2	0	-3	-1	-1
O=C(C[n+]1ccccc1)NNc1ccccc1	-1	0	3	2	0
O=C1C=C(Nc2ccccc2C(=O)O)c2ccccc2C1=O	0	0	1	0	6.3*
CC(=O)c1cnc(Nc2ccc(C)cc2)s1	-1	4.7*	9	2	1
CN1CCCN(C(=O)CN2C(=O)CC(C)(C)S(=O)(=O)c3ccccc32)CC1	0	·	2	1	-1
COc1cccc(-c2cc(N3C(=O)Nc4ccccc4N3O)n[nH]2)c1	0	4.8*	-1	-1	0
CCOC(=O)c1nn(-c2ccc3ccccc3c2)cc1O	-2	1	13*	4.4*	2
O=C(Nc1cccnc1)c1cc(-c2ccccc2)on1	-1	0	-1	0	-1
CC(C)C[C@H](NC1(C(=O)NCCc2c[nH]c3ccccc23)CCC1)C(=O)NCCCc1ccccc1	-1	·	3	·	1
CCN(CC)CCn1c(NCc2ccc(C)o2)nc2ccccc21	-1	0	-2	0	-1
SMILES	ssDAF12 agonist	DAX1 inh-1	hgDAF12 agonist	DAX1 inh-2	hcDAF12 agonist
O=C(NCc1ccccn1)Nc1ccc(Cl)cc1Cl	0	1	7	3	1
CSc1ccc(/C=C(/NC(=O)c2ccc(C)cc2)C(=O)Nc2cccc(F)c2)cc1	-1	2	5	0	6.3*
COc1ccc2c(c1)C1=NN(/C(C)=C/C(C)=O)C(c3cccc(F)c3)C1CC2 (stereo unspecified)	1	1	3	-1	3
CCCCCCOc1ccc(/C(N)=N/O)cc1	-1	3	11*	-1	4
O=[N+]([O-])c1cccc(-c2cc(-c3cc(Br)ccc3O)[nH]n2)c1	-1	-1	-1	-1	-2
Cc1ccc(S(=O)(=O)Nc2ccc(-c3nnc(SCc4ccccc4Cl)o3)cc2)cc1	-1	0	0	0	-1
COc1ccccc1C(=O)N1CCC2CCN(C(=O)c3ccccc3)C2C1 (stereo unspecified)	-1	·	-2	-1	-1
CCN(CC)c1ccc(/C=C2\CCC(/C=N/NC(=O)c3ccc(=O)n(C)c3)=C2N2CCOCC2)cc1	-1	1	7	0	-1
COC(=O)[C@]1(C)N[C@H](CN(C)S(=O)(=O)c2ccc(F)cc2)[C@@H]2C(=O)N(C)C(=O)[C@@H]21	-1	0	0	0	0
Cc1cc(NC(=O)Nc2ccc(Cl)cc2)no1	-1	4.8*	2	1	2
O=C(NC1CCCCCCC1)c1ccc2c(c1)OCO2	1.1*	1	10	3	5
CCc1ccc(OCC(=O)N/N=C/c2cc([N+](=O)[O-])ccc2N2CCCCCC2)cc1	0	-2	0	0	0
Cc1ccc(-c2nnc(N)o2)cc1	-1	0	2	2	1
O=C(N[C@@H](Cc1cccnc1)C(=O)N1CCC[C@H]1C(=O)NCc1ccccc1)c1ccc(Cl)cc1Cl	0	·	0	0	-2
Cc1ccc(-c2nc(-c3ccccc3)no2)c(Cl)c1	-1	-1	-5	0	1
O=C(NC1=NCCS1)c1cc(-c2ccc(-c3ccccc3)cc2)nc2ccccc12	0.9*	0	5	2	1
CCOc1ccc(OCC)c(NC(=O)CSc2nnnn2CC)c1	-1	4.3*	0	0	-2
Cc1c(NC(=O)COC(=O)c2ccc[nH]c2=O)c(=O)n(-c2ccccc2)n1C	-1	5.3*	0	0	-2
C=CCC(=O)NC(C)c1cnn(-c2ccccc2C)c1C (stereo unspecified)	1.0*	1	2	-1	3
COc1ccc(OCC(=O)C2CC2)c(C#N)c1	0	7.2*	2	0	2
CCC(=O)Nc1ccc(NC(=S)NC(=O)c2cc3ccccc3o2)cc1	-1	0	1	-1	1
COc1ccc(C(=O)NCC(=O)c2ccccc2)cc1	0	1	12*	2	1
CC1C/C(=C/c2cccs2)C(=O)/C(=C/c2cccs2)C1 (stereo unspecified)	0	-1	1	0	-1
N#CCCCc1cn(-c2ccc(-c3noc4c3C(=O)N(CC(=O)N3CCOCC3)CC4)cc2)nn1	-1	·	0	1	0
Cc1cccc(NC(=O)Nc2ccncc2)c1	1.1*	0	4	0	-1
CCOc1ccc2nc(SCC3CC3(Cl)Cl)[nH]c2c1 (stereo unspecified)	-1	5.1*	12*	0	1
CN=C1S/C(=C\c2cn(CC(=O)OC)c3ccccc23)C(=O)N1C	0.9*	0	-2	0	5
CC(C)Oc1ccc(-c2csc(N3CCC(C(N)=O)CC3)n2)cc1	-1	·	11*	·	-3
CN=c1sc(C(=O)Nc2cccc(Cl)c2)cc(=O)n1C	-1	-2	3	-1	-1
